# From PubChem
# aSyn 5UTR act: Activators via SNCA 5'UTR binding, MLPCN; 7.1% of 300,000 active; activity score, % (tested at 7.5 µM), hits read low; alpha-synuclein 5'UTR reporter, activators screen; in the data active means activity score below about -60%
# * marks the source's active call; other numbers are inactive results. These entries were drawn from the full list.
SMILES,aSyn 5UTR act
CC(C)(C)c1ccc(Oc2ccc(NC(=O)c3ccccc3C(=O)O)cn2)cc1,86
O=[N+]([O-])c1ccc(N/N=C/c2ccccc2)c(F)c1,-151*
COc1nc(Nc2ccc(C(C)C)cc2)nc(OC)n1,-111*
O=c1[nH]c(N/N=C\c2ccc(F)cc2)nc2ccccc12,-150*
CCNC(=O)O/N=C(\C)c1sc(-c2ccccc2)nc1C,-134*
COC(=O)c1ccc(N=NNc2ccccc2)cc1,-226*
O=C(Nc1nc(-c2cccs2)cs1)c1ccc(Cl)cc1,-88*
O=C(Nc1ccc(N2CCCCC2)cc1)c1cncc(Br)c1,-128*
COc1ccc(C(=O)N/N=C(\c2ccccc2)c2ccccn2)cc1,107
COc1ccc(-c2nnc(SCc3ccccn3)n2C)cc1,-67*
CCN(CC(=O)Nc1c(F)cccc1F)C(=O)/C=C/c1ccc(S(=O)(=O)N2CCCCCC2)cc1,78
O=C(Nc1ccccc1Cl)C(=O)c1cn(CC(=O)N2CCOCC2)c2ccccc12,-125*
Clc1ccc(-c2cnc3ccccc3n2)cc1,-208*
O=C(Nc1ccccc1)N1CCc2ccccc2C1,-126*
COc1cccc(-c2nn(C)c3sc(C(=O)Nc4ccc5c(c4)OCCO5)cc23)c1,-101*
CC(=O)c1ccc(NC(=O)COC(=O)c2ccccc2N=Nc2ccc(N(C)C)cc2)cc1,-101*
CCOC(=O)C1=NN(C(=O)c2cccc(Br)c2)C(O)(C(C)(C)C)C1 (stereo not drawn),105
COc1ccc(C(=O)Nc2nc3ccc(OC)cc3s2)cc1,-277*
COc1ccc(N2CS(=O)(=O)/C(=C/N(C)C)C2=O)cc1,-93*
COc1ccc(C(C#N)=C2C=CC(=NO)C=C2)cc1,-148*
Nc1ncnc(N)c1N=Nc1ccccc1,112
C=CCN1CCN(C(=O)CSc2ccccc2)CC1,-103*
Cc1nn(Cc2ccc(Cl)c(Cl)c2)c(C)c1NC(=O)c1cc(-c2ccc3c(c2)OCO3)on1,66
CCNC(=S)Nc1ccc(OCc2nc3ccccc3s2)cc1,-90*
O=C(NNc1nc(-c2ccc(Br)cc2)cs1)c1ccco1,-105*
SMILES,aSyn 5UTR act
Clc1ccc(/C=N\Nc2ccccc2)cc1,-67*
COc1ccc(C2NN=C(c3ccc(C)cc3)S2)cc1 (stereo not drawn),-172*
Cc1ccc(Nc2nc(N)nc(CC#N)n2)cc1,-118*
CC(Sc1nnc(-c2cccnc2)n1-c1ccccc1)C(=O)NCc1ccc2c(c1)OCO2 (stereo not drawn),-71*
Cc1ccc(CNC(=O)Cc2ccc(-c3ccccc3)cc2)cc1,73
CC(C)(C)C(=O)Nc1ccc(NC(=O)c2ccco2)nc1,102
Cc1cccc(N2CSC3=C(C#N)C(c4ccc(C)o4)CC(=O)N3C2)c1 (stereo not drawn),-86*
CC(C)(C)c1ccc(C(=O)O/N=C(\N)c2ccccn2)cc1,94
C/C(=N\Nc1ccc(F)cc1F)c1ccccc1O,-104*
CCC(C)NC(=O)CCC(=O)Nc1ccc2nc(N3CCOCC3)cc(C)c2c1 (stereo not drawn),-86*
CC(C)C(=O)Nc1ccc(C(=O)Nc2nnc(C(C)C)s2)cc1,-107*
COC(=O)c1cc2c(s1)-c1ccc(OC)cc1CC2,-212*
COc1ccc(/C=N/NC2=NCCCCC2)cc1,-86*
CSC(=S)N/N=C/c1ccc(N(C)C)cc1,-96*
CC1=NN(c2ccccc2)C(=O)C1N=Nc1cccc(O)c1 (stereo not drawn),-138*
CCc1cc(C=C(Cl)Cl)oc(=O)c1C,-117*
CCn1ncc(C(=O)Nc2cccc(Cl)c2)c1C,-207*
COc1cccc(CNC(=O)c2nnn(CC(=O)Nc3ccc(Br)cc3)c2N)c1,86
COC(=O)N1N=C(c2ccc(Br)cc2)CC1(O)C(F)(F)F (stereo not drawn),-126*
CC(=O)Nc1cccc(-c2nc3ccc(NC(C)=O)cc3s2)c1,-133*
CCOC(=O)c1c(C)oc2c1c(CN1CCN(C(=O)OCC)CC1)c(O)c1ccccc12,-205*
C/C(=N\NC(=O)c1c[nH]c2ccccc12)c1ccc(C)s1,-186*
O=C(c1ccccc1Br)N1CCCC(c2nc(-c3cccs3)no2)C1 (stereo not drawn),-63*
COc1nc(C)ccc1-c1noc(-c2cccnc2)n1,-106*
COC(=O)/C(=C/c1cccc([N+](=O)[O-])c1)NC(=O)c1ccc(OC)cc1,-216*
SMILES,aSyn 5UTR act
NNC(=O)c1nn(-c2ccccc2)cc1O,83
COc1ccccc1C(=O)Nc1ccc2c3c(cccc13)CC2,-118*
COc1ccc2cc(CCNC(=O)c3ccco3)c(=O)[nH]c2c1,-117*
COC(=O)c1sccc1NC(=O)COc1ccc(Cl)cc1Cl,-162*
COc1ccc(/C=C2\N=C(c3ccccc3Cl)NC2=O)cc1,-124*
Cc1cc(NC(=O)c2cc(-c3ccc(O)cc3)on2)no1,-62*
Cn1c(CCNC(=O)c2ccco2)nc2cc(NC(=O)c3ccco3)ccc21,-144*
N/N=C(/Cc1nc2ccccc2[nH]1)c1ccc([N+](=O)[O-])cc1,-75*
O=C1c2ccccc2NC(c2ccc(O)cc2)N1/N=C/c1ccc(O)cc1 (stereo not drawn),-122*
Cc1cc(NCCN2CCOCC2)n2ncc(-c3ccccc3)c2n1,-62*
Cc1ccc(-c2cn3nc(C)c(C)nc3n2)cc1,73
CCC(CC)C(=O)Nc1ccc(Nc2ccccc2)cc1,-100*
